Results reported in PubChem BioAssay (Tox21).
“And” between values parts separate entries of the source, which are not always exact repeats. Equal values may be shown once. Records with an inconclusive call do not appear. Where a call stands in place of a potency, no number is given. A structure can be active in one record and inactive in another. The source made the active and inactive calls. Unless noted, calls come from the whole dose curve; as a rule, active = well fitted cell-killing curve with a large enough effect in the repeat runs; inconclusive = weak or mixed curves, or effect the other way; inactive = no such curve, though single readings can be large or run the other way.

molecular target: Thyrotropin receptor (Homo sapiens) (UniProt P16473); experiment: qHTS assay to identify small molecule antagonists of the thyroid stimulating hormone receptor (TSHR) signaling pathway (AID 1259385; calls by dose curve; note: nearly all actives have a fitted effect of over 20% in size); conditions: TSHR-HEK293 cAMP HTRF, TSH-stimulated antagonist mode; series mostly up to 92.4 µM; activity change, negative = inhibition: at the top concentration
Sequence (P16473 whole entry, looked up): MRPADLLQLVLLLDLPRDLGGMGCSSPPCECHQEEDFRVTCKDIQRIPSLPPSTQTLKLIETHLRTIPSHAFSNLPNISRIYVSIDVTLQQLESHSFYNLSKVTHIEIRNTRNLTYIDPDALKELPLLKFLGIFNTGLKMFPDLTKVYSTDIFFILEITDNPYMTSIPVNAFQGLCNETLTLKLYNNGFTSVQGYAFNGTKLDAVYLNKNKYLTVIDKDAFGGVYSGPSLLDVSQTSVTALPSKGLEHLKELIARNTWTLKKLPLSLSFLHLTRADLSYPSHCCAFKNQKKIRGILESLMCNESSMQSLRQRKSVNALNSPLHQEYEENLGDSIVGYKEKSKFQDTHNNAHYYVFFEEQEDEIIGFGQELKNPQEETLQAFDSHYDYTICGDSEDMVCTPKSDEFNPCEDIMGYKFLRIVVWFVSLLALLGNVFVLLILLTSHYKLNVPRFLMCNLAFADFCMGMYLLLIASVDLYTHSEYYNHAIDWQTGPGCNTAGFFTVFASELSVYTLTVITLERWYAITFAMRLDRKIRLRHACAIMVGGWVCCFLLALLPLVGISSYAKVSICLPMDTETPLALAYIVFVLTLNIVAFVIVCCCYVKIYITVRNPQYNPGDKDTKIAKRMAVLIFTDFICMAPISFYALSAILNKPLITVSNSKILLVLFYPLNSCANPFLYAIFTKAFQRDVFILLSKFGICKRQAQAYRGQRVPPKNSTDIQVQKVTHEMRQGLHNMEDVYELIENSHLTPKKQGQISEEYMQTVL
Summary of the method: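 TSHR-HEK293 cells were plated and held 18 h at 37C/5% CO2, then given compound plus Ro20-1724 and stimulated with TSH at 1.5 ng/mL final. After 30 min at room temperature, cAMP was detected with cAMP-d2/anti-cAMP-cryptate (1 h) by fluorescence.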

| SMILES | outcome | activity change, negative = inhibition |
| --- | --- | --- |
| COCC(C)N (stereo not drawn) | inactive |  |
| C/C=C/c1ccc(O)c(OC)c1 | inactive |  |
| Cc1cccc(Nc2cc(Cl)nc(SCC(=O)O)n2)c1C | inactive |  |
| CCCCCCCCCCCCCC(=O)OC(C)C | inactive |  |
| COc1cc(C=O)ccc1O | inactive |  |
| COc1ccc(C(=O)c2ccccc2)c(O)c1 |  | -8.31% (inactive) |
| C1CNCCN1 | inactive |  |
| COc1cc(O)c(C(=O)c2ccccc2)cc1S(=O)(=O)O | inactive |  |
| COc1ccc(O)cc1 | inactive |  |
| CC(O)COc1ccccc1 (stereo not drawn) | inactive |  |
| NC(N)=NC(N)=NCCc1ccccc1 | inactive |  |
| CC1=NN(c2ccccc2)C(=O)C1 | inactive |  |
| O=c1c(-c2ccc(O)cc2)coc2cc(O)cc(O)c12 | inactive |  |
| NC(=O)N/N=C/c1ccc([N+](=O)[O-])o1 | inactive |  |
| C[C@]12CC[C@@H]3c4ccc(O)cc4C[C@@H](CCCCCCCCCS(=O)CCCC(F)(F)C(F)(F)F)[C@H]3[C@@H]1CC[C@@H]2O (stereo partly drawn) | inactive |  |
| CC(=O)c1ccc(S(=O)(=O)NC(=O)NC2CCCCC2)cc1 | inactive |  |
| CN(C)Cc1cc(CN(C)C)c(O)c(CN(C)C)c1 | inactive |  |
| Cc1ccc(O)c(-n2nc3ccccc3n2)c1 | inactive |  |
| COC(=O)c1ccc(O)cc1 | inactive |  |
| c1ccc2[nH]c(-c3cscn3)nc2c1 | inactive |  |
| O=C1OC(c2ccc(O)cc2)(c2ccc(O)cc2)c2ccccc21 | inactive |  |
| OCCCc1ccccc1 | inactive |  |
| NC(=O)OCC(COC(N)=O)c1ccccc1 | inactive |  |

tested on: not listed separately; experiment: qHTS assay to identify small molecule agonists of the estrogen receptor alpha (ER-alpha) signaling pathway in the presence of an antagonist - cell viability counter screen (AID 1259386); conditions: VM7Luc4E2 viability, CellTiter-Fluor fluorescence, 22 h; series mostly up to 92.4 µM; activity change, negative = cytotoxicity: at the top concentration;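 note: cells exposed to compounds for 22 h at 37 °C before the viability read; nearly all actives have a fitted effect of over 30% in size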; note: potency is the fitted concentration of half-maximal effect
Summary of the method: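 In this counter screen, compound effects on VM7Luc4E2 viability were tested in the presence of the antagonist ICI-182,780 at 10.0nM final. Compounds were dosed at 15 concentrations, exposure lasted 22hr, and the CellTiter-Fluor signal was read.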

| SMILES | Potency |
| --- | --- |
| CC(=O)Oc1ccccc1C(=O)O | inactive |
| COc1ccccc1O | inactive |
| COCCOCCOC | inactive |
| COCC(C)N (stereo not drawn) | inactive |
| NCCNc1cccc2ccccc12 | inactive |
| C/C=C/c1ccc(O)c(OC)c1 | inactive |
| Cc1cccc(Nc2cc(Cl)nc(SCC(=O)O)n2)c1C | inactive |
| CCCCCCCCCCCCCC(=O)OC(C)C | inactive |
| COc1cc(C=O)ccc1O | inactive |
| COc1ccc(C(=O)c2ccccc2)c(O)c1 | inactive |
| C1CNCCN1 | inactive |
| COc1cc(O)c(C(=O)c2ccccc2)cc1S(=O)(=O)O | inactive |
| COc1ccc(O)cc1 | inactive |
| CC(O)COc1ccccc1 (stereo not drawn) | inactive |
| NC(N)=NC(N)=NCCc1ccccc1 | inactive |
| CC1=NN(c2ccccc2)C(=O)C1 | inactive |
| O=c1c(-c2ccc(O)cc2)coc2cc(O)cc(O)c12 | inactive |
| NC(=O)N1c2ccccc2C=Cc2ccccc21 | inactive |
| Cc1cccc(C)c1O | inactive |
| NC(=O)N/N=C/c1ccc([N+](=O)[O-])o1 | inactive and 61.1 µM (active) |
| C[C@]12CC[C@@H]3c4ccc(O)cc4C[C@@H](CCCCCCCCCS(=O)CCCC(F)(F)C(F)(F)F)[C@H]3[C@@H]1CC[C@@H]2O (stereo partly drawn) | inactive |
| CC(=O)c1ccc(S(=O)(=O)NC(=O)NC2CCCCC2)cc1 | inactive |
| CN(C)Cc1cc(CN(C)C)c(O)c(CN(C)C)c1 | inactive |
| Cc1ccc(O)c(-n2nc3ccccc3n2)c1 | inactive |
| COC(=O)c1ccc(O)cc1 | inactive |
| c1ccc2[nH]c(-c3cscn3)nc2c1 | inactive |
| O=C1OC(c2ccc(O)cc2)(c2ccc(O)cc2)c2ccccc21 | inactive |
| OCCCc1ccccc1 | inactive |
| NC(=O)OCC(COC(N)=O)c1ccccc1 | inactive |
| COc1cc2c(c(OC)c1OC)-c1ccc(OC)c(=O)cc1[C@@H](NC(C)=O)CC2 | inactive |
